# Assay results: PubChem BioAssay (NCATS)
# Values joined by “and” are separate entries in the source; they are usually repeats but may differ in a detail not shown here. Identical values can stand only once. Results filed as inconclusive are left out. A call without a number means that no potency is given here. A structure can be active in one record and inactive in another. Active and inactive are the calls of the source. Calls come from the whole dose curve; as a rule, active = well fitted curve in the direction sought with a large enough effect; inconclusive = small, poorly fitted or top-dose-only effect, or another doubt; inactive = no such curve, though single readings can be large; an effect the other way counts as inactive or inconclusive. *1 amine or outer side, *2 acyl side, *3 side chain or, on linkers, in order; H or OH if unused. Where a SMILES comes first, the peptide text is derived from it. Bridges are numbered along the chain shown (N, C = ends). [ ]: non-standard residue; d: D form. The star is where a group is joined. ξ: configuration not given here. ΔAla(3-NHCONH2) = NC(=O)NC=C(N)C(=O)O; X2 = NC1=NCCC(C(N[*:1])C(=O)[*:2])N1; ξβ3hOrn = NCCCC(N)CC(=O)*; Dap = NC[CH](N)C(=O)O
# Legend:
# [1] = biological target: Cytochrome P450 3A7 (Homo sapiens) (UniProt P24462); experiment: Cytochrome P450 family 3 subfamily A member 7 (CYP3A7) small molecule antagonists: luciferase biochemical qHTS assay (AID 1963596); note: nearly all actives have a fitted effect of over 40% in size
# Summary of the method: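 Recombinant CYP3A7 P450-Glo luminescent assay: enzyme-proluciferin substrate mix preincubated with compound 10 min at room temperature, reaction started with NADPH regeneration system for 1 h. Luciferin detected by luminescence; ketoconazole as positive control.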
# [2] = Viability qHTS for spleen associated tyrosine kinase inhibitor (SYKi) naive MV4-11 cells (AID 1963823); note: nearly all actives have a fitted effect of over 40% in size; note: potency is the fitted concentration of half-maximal effect
# Summary of the method: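 CellTiter-Glo luminescence, 10 min room-temperature incubation, gave viability. Cells: naive MV4-11 (500/well), treated 72 hr at 37 C, 5% CO2.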
# [3] = Viability qHTS for spleen associated tyrosine kinase inhibitor (SYKi) drug resistant MV4-11 cells (AID 1963824); note: nearly all actives have a fitted effect of over 35% in size; note: potency is the fitted concentration of half-maximal effect
# Summary of the method: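 SYK inhibitor-resistant MV4-11 AML cells, 500 per well, added to predispensed compounds and incubated 72 hr at 37 C, 5% CO2. Viability measured by CellTiter-Glo luminescence after 10 min at room temperature.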
# [4] = Cellular viability qHTS for adrenocortical cancer (ACC) cell line SW-13 (AID 1963989); conditions: SW-13 ACC cells viability, CellTiter-Glo, 48 h; activity (max response): stronger effect = lower value; note: nearly all actives have a fitted effect of over 65% in size; note: potency is the fitted concentration of half-maximal effect;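 for activity (max response): cells grown in serum-free medium with ITS supplement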
# Summary of the method: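 Luminescent ATP read-out (CellTiter-Glo, 20 min at room temperature) measured metabolically competent SW-13 cells after 48 h compound treatment. Final concentrations spanned up to 46 uM; bortezomib served as positive control.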
# [5] = Cellular viability qHTS for adrenocortical cancer (ACC) cell line NCI-H295R (AID 1963990); note: nearly all actives have a fitted effect of over 60% in size; note: potency is the fitted concentration of half-maximal effect
# Summary of the method: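 IC50 and maximal efficacy derive from four-parameter logistic modelling of titration curves, with reads scaled between DMSO-only wells (0%) and doxorubicin hydrochloride (100% inhibition). Compounds spanned up to 46 uM over 48 h.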
# Cytochrome P450 3A7 (Homo sapiens), sequence (P24462 whole entry, looked up): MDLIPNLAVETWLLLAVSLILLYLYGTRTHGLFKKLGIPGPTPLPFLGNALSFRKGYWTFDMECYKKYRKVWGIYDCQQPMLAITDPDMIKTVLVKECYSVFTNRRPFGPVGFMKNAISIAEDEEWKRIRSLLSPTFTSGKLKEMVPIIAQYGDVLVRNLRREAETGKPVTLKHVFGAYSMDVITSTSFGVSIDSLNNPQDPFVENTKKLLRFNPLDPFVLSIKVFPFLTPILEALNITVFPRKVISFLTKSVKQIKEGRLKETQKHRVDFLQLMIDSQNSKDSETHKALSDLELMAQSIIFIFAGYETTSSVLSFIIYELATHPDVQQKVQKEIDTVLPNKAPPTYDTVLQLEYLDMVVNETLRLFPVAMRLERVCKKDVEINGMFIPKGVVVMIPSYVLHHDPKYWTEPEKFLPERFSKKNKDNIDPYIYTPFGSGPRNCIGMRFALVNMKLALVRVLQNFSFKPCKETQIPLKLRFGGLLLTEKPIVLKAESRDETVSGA
SMILES,Potency [1],Potency [2],Potency [3],activity (max response) [4],Potency [5],"activity change, negative = inhibition [1]",viability (% of control) [2],"viability, % of control [3]","activity change, negative = viability loss [5]",Potency [4]
CC(O)CN(CCN(CC(C)O)CC(C)O)CC(C)O (stereo not given),inactive,inactive,inactive,5.94% (inactive),inactive,–,–,–,–,–
O=C(O)c1ccccc1O,inactive,inactive,inactive,13.2% (inactive),inactive,–,–,–,–,–
NCCNCCNCCNCCN,–,–,–,2.38% (inactive),–,14.5% [at 11.5 µM] (inactive),121% [at 9.25 µM] (inactive),109% [at 9.25 µM] (inactive),1% [at 9.17 µM] (inactive),–
CN(C)CCN1C(=O)c2ccccc2N(C)c2ccccc21,inactive,inactive,inactive,-13.1% (inactive),inactive,–,–,–,–,–
NCCCC(N)CC(=O)NCC1NC(=O)C(CO)NC(=O)C(N)CNC(=O)C(C2CCN=C(N)N2)NC(=O)C(=CNC(N)=O)NC1=O (stereo not drawn) (H-[Dap]S[Dap](ξβ3hOrn)[ΔAla(3-NHCONH2)][X2]; lactam 1-C; configuration not given here),–,–,–,-2.59% (inactive),–,0.114% [at 0.91 µM] (inactive),84.9% [at 0.588 µM] (inactive),101% [at 0.588 µM] (inactive),3.92% [at 0.587 µM] (inactive),–
NC(=O)c1ncn([C@@H]2O[C@H](CO)[C@@H](O)[C@H]2O)c1N,inactive,inactive,inactive,3.4% (inactive) and 2.54% (inactive),inactive,–,–,–,–,–
CC1CCN(CCCC(=O)c2ccc(F)cc2)CC1,inactive,inactive,inactive,-0.695% (inactive),inactive,–,–,–,–,–
CCn1ccc(NS(=O)(=O)c2ccc(N)cc2)nc1=O,inactive,inactive,inactive,11.1% (inactive),inactive,–,–,–,–,–
CCN1CCCC1=O,inactive,inactive,inactive,9.62% (inactive),inactive,–,–,–,–,–
COCCOCC(OC)OC,inactive,inactive,inactive,10.1% (inactive),inactive,–,–,–,–,–
CCn1cc(C(=O)O)c(=O)c2cc3c(cc21)OCO3,inactive,inactive,inactive,-2.41% (inactive),inactive,–,–,–,–,–
CC(=O)N(CC(O)CN(C(C)=O)c1c(I)c(C(=O)NCC(O)CO)c(I)c(C(=O)NCC(O)CO)c1I)c1c(I)c(C(=O)NCC(O)CO)c(I)c(C(=O)NCC(O)CO)c1I (stereo not given),inactive,inactive,inactive,14.1% (inactive),inactive,–,–,–,–,–
OCc1ccccc1O,inactive,inactive,inactive,6.34% (inactive),inactive,–,–,–,–,–
Cc1ncc(CO)c(C=O)c1O,inactive,inactive,inactive,-2.89% (inactive),inactive,–,–,–,–,–
OCC(O)CN1CCN(c2ccccc2)CC1 (stereo not given),inactive,422 nM (active) and inactive,inactive,-5.47% (inactive),inactive,–,–,–,–,–
CN1Cc2cc(C(=O)N3CCC(C4CCNCC4)CC3)ccc2NC(CC(=O)O)C1=O (stereo not given),inactive,inactive,inactive,10.5% (inactive),inactive,–,–,–,–,–
C[C@H](O)C(=O)Nc1c(I)c(C(=O)NC(CO)CO)c(I)c(C(=O)NC(CO)CO)c1I,inactive,inactive,inactive,10.3% (inactive),inactive,–,–,–,–,–
CCN(CC)C(=O)c1cccc(C)c1,inactive,inactive,inactive,6.94% (inactive),inactive,–,–,–,–,–
O=C(O)COc1nn(Cc2ccccc2)c2ccccc12,inactive,inactive,inactive,10.3% (inactive),inactive,–,–,–,–,–
CC(C)(C)C(=O)NCCCC(=O)O,inactive,inactive,inactive,7.9% (inactive),inactive,–,–,–,–,–
CCn1cc(C(=O)O)c(=O)c2cnc(N3CCCC3)nc21,–,–,–,-7.72% (inactive),–,25.3% [at 11.5 µM] (inactive),74.1% [at 9.25 µM] (inactive),103% [at 9.25 µM] (inactive),-14.1% [at 9.17 µM] (inactive),–
COc1cc2c(cc1OC(C)C)[C@H](c1ccc(Cl)cc1)N(c1ccc(N(C)CC3CCC(N4CCN(C)C(=O)C4)CC3)cc1)C(=O)C2 (stereo not given in full),inactive,11.8 µM (active),9.2 µM (active) and 8.33 µM (active),–,22.4 µM (active),–,–,–,–,25.1 µM (active)
Cc1nnc(C(C)C)n1C1CC2CCC(C1)N2CC[C@H](NC(=O)C1CCC(F)(F)CC1)c1ccccc1 (stereo not given in full),inactive,inactive,inactive,2.32% (inactive),inactive,–,–,–,–,–
COC(=O)CCc1ccc(OCC(O)CNC(C)C)cc1 (stereo not given),inactive,inactive,inactive,-6.6% (inactive),inactive,–,–,–,–,–
C[C@H]1O[C@@H](O[C@H]2[C@@H](O)C[C@H](O[C@H]3[C@@H](O)C[C@H](O[C@H]4CC[C@@]5(C)[C@H](CC[C@@H]6[C@@H]5C[C@@H](O)[C@]5(C)[C@@H](C7=CC(=O)OC7)CC[C@]65O)C4)O[C@@H]3C)O[C@@H]2C)C[C@H](O)[C@@H]1O,inactive,103 nM (active) and 118 nM (active),58 nM (active) and 118 nM (active),–,0.126 µM (active),–,–,–,–,0.0708 µM (active)
COc1cc(OC)cc(OC)c1,inactive,inactive,inactive,5.62% (inactive),inactive,–,–,–,–,–
CC1(C)OC(=O)Nc2ccc(Br)cc21,inactive,inactive,inactive,14.6% (inactive),inactive,–,–,–,–,–
